Test in all cases: NCI-60 one-dose screen, 48 h (100 = growth as untreated, 0 = no growth, -100 = all killed)
Common to all, as to conditions: 10 µM unless noted

In assay [1] the test system is SR leukemia.
In assay [2] the test system is RPMI-8226 leukemia.
Assay [3] has as its system OVCAR-8 ovarian.
Assay [4] relates to OVCAR-5 ovarian.
Assay [5] has as its system OVCAR-4 ovarian.
Assay [6] has as its system SK-OV-3 ovarian.
The test system of assay [7] is IGROV1 ovarian.
Assay [8] relates to OVCAR-3 ovarian.
Assay [9] deals with HS 578T breast.
Assay [10] deals with NCI/ADR-RES ovarian.

The structures appear in SMILES notation. About 83,000 compounds went through this panel and 20% of them were active in at least one assay; those are over-represented in the sample as a whole.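 Single-concentration screen, 48 h exposure, 96-well plates. Endpoint: percent growth. Below 10 = active.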 Values without a mark were called inactive. Activity calls are given as the source filed them.

Drawing on PubChem BioAssay (NCI), this text covers growth for 13 molecules.

In the case of `O=C1Nc2c(ccc(Cl)c2Cl)/C1=C/c1ccc(F)cc1`, the growth was 73.9% in assay [1]; 96.5% in [2]; 97.9% in [3]; 84.4% in [4]; 73.8% in assay [5]; 89.7% in assay [6]. Moreover, the growth was 42.8% in [7], 83.5% in assay [8], 73.8% in assay [9] and 94% in [10].

As to `Cc1ccc(O)c(C(=O)O)c1`, the growth in [1] is 101%; in assay [2], 103%; in [3], 112%; in assay [4] it was 108%; in [5], 122%; in assay [6] it was 106%. Also, the growth in assay [7] was 95.3%; in [8], 107%; in assay [9], 108%; in assay [10], 111%.

Regarding `O=C(CN1CCOCC1)Nc1ccc2ncnc(Nc3ccc(Oc4cccc(F)c4)c(Cl)c3)c2c1`, the growth in assay [1] was 84.1%; in assay [2] it was 55.7%; in [3] it was 68.6%; in assay [4], 68.7%; in [5], 73.4%; in assay [6], 13.9%. For the same molecule, the growth in [7] was 19.9%; in assay [8], 55.6%; in [9] it was 86.6%; in assay [10], 60%.

With `COc1ccccc1/C=C1\Oc2cc(OCCCN3CCCC3)ccc2C1=O`, the growth in assay [1] is 46.9%; in [2], 107%; in assay [3] it was 93.7%; in assay [4] it was 84.2%; in assay [5], 89%; in [6] it was 108%. Moreover, the growth was 92.3% in [7], 94.8% in [8], 83.7% in [9] and 84.6% in [10].

For `COc1ccc(NS(=O)(=O)c2ccc(C)cc2)c([N+](=O)[O-])c1`, the growth was 100% in assay [1]; 96.7% in [2]; 104% in [3]; 106% in assay [4]; 115% in assay [5]; 105% in assay [6]. Also, the growth in assay [7] was 102%; in [8] it was 106%; in [9], 95.7%; in assay [10], 95.9%.

`COc1cc2c(cc1[N+](=O)[O-])-c1ccc([N+](=O)[O-])cc1/C2=N/NC(N)=S`: the growth was 42.6% in assay [1]; 66.1% in [2]; 51.9% in assay [3]; 98.9% in assay [4]; 57.6% in assay [5]; 96.5% in assay [6]. Besides, the growth in assay [7] was 47.9%; in assay [8], 73.7%; in assay [9], 77.3%; in assay [10] it was 69.6%.

For the molecule `C=C1C(=O)O[C@H]2[C@H]1CC/C(CNC(=O)/C=C/c1ccc(Br)cc1)=C\CC[C@@]1(C)O[C@@H]21`, the growth was 0.986% (active) in assay [1]; -33.7% (active) in assay [2]; 2.52% (active) in assay [3]; -51.4% (active) in assay [4]; 44.7% in assay [5]; 46.6% in assay [6]. The growth in assay [7] was -27.9% (active); in assay [8], -91.4% (active); in assay [9], -7.13% (active); in [10], 38.5%.

Turning to `O=C1CCCN1c1cccc2cccnc12`, the growth in assay [1] was 101%; in [2], 102%; in [3] it was 103%; in assay [4], 109%; in assay [5], 110%; in assay [6] it was 114%. Further, the growth in assay [7] is 107%; in assay [8] it was 110%; in [9], 97.3%; in [10], 99.3%.

Regarding `CC(=O)O[C@H]1CC[C@@]2(C)[C@@H](CC[C@@H]3[C@@H]2CC[C@@]2(C)[C@H]3CC[C@]2(O)C(C)=O)C1`, the growth in assay [1] is 91.8%; in [2], 88.1%; in assay [3], 109%; in assay [4], 97.7%; in assay [5], 102%; in [6], 103%. In addition, the growth in assay [7] was 99.7%; in assay [8], 108%; in assay [9] it was 97.2%; in assay [10], 96%.

For the molecule `COc1cc2nc(-c3ccc(C(F)(F)F)cc3)cc(OCCCN3CCC(O)CC3)c2cc1OC`, the growth in assay [1] is 10.9%; in assay [2] it was 9.93% (active); in assay [3] it was 44.1%; in assay [4] it was 42.8%; in [5] it was 59.7%; in assay [6], 65.8%. Also, the growth in [7] was 27.2%; in assay [8], 64%; in assay [9], 64.7%; in assay [10], 37.6%.

On to `COc1ccc(NC(=O)c2sc3nc(C)c(C(=O)CCc4cccc(OC)c4)cc3c2N)cc1`, for which the growth in assay [1] is 20.4%; in assay [2], 45.7%; in assay [3], 90.9%; in assay [4], 68.9%; in [5], 76.5%; in [6], 70.5%. Besides, the growth in [7] is 75.8%; in assay [8], 26.1%; in assay [9] it was 82%; in assay [10] it was 61.3%.

For `C=C1C(=O)O[C@H]2[C@H]1CC/C(COC(=O)NCCc1c[nH]c3ccc(Cl)cc13)=C\CC[C@@]1(C)O[C@@H]21`, the growth in assay [1] is -4.62% (active); in [2], -31.9% (active); in assay [3], -43.6% (active); in assay [4] it was -11.3% (active); in assay [5] it was -80.8% (active); in assay [6], 96.4%. The growth in assay [7] is -83.9% (active); in assay [8], -96.4% (active); in [9], 22.8%; in assay [10] it was 33.9%.

For `COC(=O)CCCCCCCCC1(C)C=CC(C(C)O)=CC1` (stereo not given), the growth was 89.8% in [1]; 103% in assay [2]; 105% in [3]; 120% in assay [4]; 110% in assay [5]; 110% in [6]. Moreover, the growth was 99.7% in assay [7], 111% in [8], 117% in assay [9] and 102% in assay [10].
